Data reported in PubChem BioAssay (NCATS).
Records with an inconclusive call do not appear. Active and inactive are the calls of the source. Calls follow the shape of the dose curve; as a rule, active = well fitted cell-killing curve with a large enough effect; inconclusive = small, poorly fitted or top-dose-only effect, or effect the other way; inactive = no such curve, though single readings can be large or run the other way.

Columns and labels:
[1] = Quantitative High-Throughput drug screen in 47 multiple myeloma cell lines against the NCATS MIPE library collection: MM1R_ATCC cell viability assay (AID 1918981); also: potency is read from the fitted curve at half-maximal effect; nearly all actives have a fitted effect of over 35% in size
How it was run: (§1)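 ATP-based CellTiter-Glo luminescence after 48 h drug exposure (37 °C, 5% CO2) of 500 myeloma cells per well. DMSO-only wells set 100% viability, media-only wells 0%; MIPE 4.0 library added by pin tool.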

[2] = Quantitative High-Throughput drug screen in 47 multiple myeloma cell lines against the NCATS MIPE library collection: OCIMY5_PLB cell viability assay (AID 1918988); also: nearly all actives have a fitted effect of over 65% in size; also: potency is read from the fitted curve at half-maximal effect
How it was run: as §1

[3] = Quantitative High-Throughput drug screen in 47 multiple myeloma cell lines against the NCATS MIPE library collection: OPM1_PLB cell viability assay (AID 1918989); also: nearly all actives have a fitted effect of over 40% in size; also: potency is read from the fitted curve at half-maximal effect
How it was run: as §1

[4] = Quantitative High-Throughput drug screen in 47 multiple myeloma cell lines against the NCATS MIPE library collection: U266_ATCC cell viability assay (AID 1919864); also: nearly all actives have a fitted effect of over 35% in size; also: potency is read from the fitted curve at half-maximal effect
How it was run: as §1

[5] = Quantitative High-Throughput drug screen in 47 multiple myeloma cell lines against the NCATS MIPE library collection: XG1_PLB cell viability assay (AID 1919866); also: nearly all actives have a fitted effect of over 35% in size; also: potency is read from the fitted curve at half-maximal effect
How it was run: as §1

[6] = Quantitative High-Throughput drug screen in 47 multiple myeloma cell lines against the NCATS MIPE library collection: VP6_DJ cell viability assay (AID 1919867); also: nearly all actives have a fitted effect of over 40% in size; also: potency is read from the fitted curve at half-maximal effect
How it was run: as §1

[7] = Quantitative High-Throughput drug screen in 47 multiple myeloma cell lines against the NCATS MIPE library collection: UTMC2_PLB cell viability assay (AID 1919868); conditions: CellTiter-Glo ATP luminescence, 48 h; viability (% of DMSO control): at 45.8 µM (top of the series); also: nearly all actives have a fitted effect of over 55% in size; also: potency is read from the fitted curve at half-maximal effect
How it was run: as §1

[8] = Quantitative High-Throughput drug screen in 47 multiple myeloma cell lines against the NCATS MIPE library collection: PE2_PLB cell viability assay (AID 1919869); also: nearly all actives have a fitted effect of over 35% in size; also: potency is read from the fitted curve at half-maximal effect
How it was run: as §1

[9] = Quantitative High-Throughput drug screen in 47 multiple myeloma cell lines against the NCATS MIPE library collection: PCM6_Riken cell viability assay (AID 1919870); also: nearly all actives have a fitted effect of over 30% in size; also: potency is read from the fitted curve at half-maximal effect
How it was run: as §1

[10] = Quantitative High-Throughput drug screen in 47 multiple myeloma cell lines against the NCATS MIPE library collection: RPMI8226_ATCC cell viability assay (AID 1919871); also: nearly all actives have a fitted effect of over 30% in size; also: potency is read from the fitted curve at half-maximal effect
How it was run: as §1

[11] = Quantitative High-Throughput drug screen in 47 multiple myeloma cell lines against the NCATS MIPE library collection: KMS11_JCRBsus cell viability assay (AID 1919873); also: nearly all actives have a fitted effect of over 50% in size; also: potency is read from the fitted curve at half-maximal effect
How it was run: as §1

[12] = Quantitative High-Throughput drug screen in 47 multiple myeloma cell lines against the NCATS MIPE library collection: LP1_DSMZ cell viability assay (AID 1918982); also: nearly all actives have a fitted effect of over 35% in size; also: potency is read from the fitted curve at half-maximal effect
How it was run: as §1

[13] = Quantitative High-Throughput drug screen in 47 multiple myeloma cell lines against the NCATS MIPE library collection: KMS28PE_JCRB cell viability assay (AID 1918983); also: nearly all actives have a fitted effect of over 35% in size; also: potency is read from the fitted curve at half-maximal effect
How it was run: as §1

[14] = Quantitative High-Throughput drug screen in 47 multiple myeloma cell lines against the NCATS MIPE library collection: L363_DSMZ cell viability assay (AID 1918984); also: nearly all actives have a fitted effect of over 40% in size; also: potency is read from the fitted curve at half-maximal effect
How it was run: as §1

[15] = Quantitative High-Throughput drug screen in 47 multiple myeloma cell lines against the NCATS MIPE library collection: KMS34_JCRB cell viability assay (AID 1918985); also: nearly all actives have a fitted effect of over 40% in size; also: potency is read from the fitted curve at half-maximal effect
How it was run: as §1

[16] = Quantitative High-Throughput drug screen in 47 multiple myeloma cell lines against the NCATS MIPE library collection: SKMM1_PLB cell viability assay (AID 1919863); conditions: SKMM1 myeloma viability, CellTiter-Glo ATP, 48 h; viability: stronger effect = lower value; also: nearly all actives have a fitted effect of over 35% in size; also: potency is read from the fitted curve at half-maximal effect
How it was run: as §1

[17] = Quantitative High-Throughput drug screen in 47 multiple myeloma cell lines against the NCATS MIPE library collection: XG6_PLB cell viability assay (AID 1919865); also: nearly all actives have a fitted effect of over 40% in size; also: potency is read from the fitted curve at half-maximal effect
How it was run: as §1

[18] = Quantitative High-Throughput drug screen in 47 multiple myeloma cell lines against the NCATS MIPE library collection: OPM2_DSMZ cell viability assay (AID 1919872); also: nearly all actives have a fitted effect of over 30% in size
How it was run: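 Inhibition of cell viability is measured here. Each line was plated at 500 cells per well, treated with MIPE 4.0 drugs, kept 48 hours at 37C, then assayed for ATP content by CellTiter-Glo luminescence.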

[19] = Quantitative High-Throughput drug screen in 47 multiple myeloma cell lines against the NCATS MIPE library collection: KMS28BM_JCRB cell viability assay (AID 1919874); also: nearly all actives have a fitted effect of over 35% in size; also: potency is read from the fitted curve at half-maximal effect
How it was run: as §1

[20] = Quantitative High-Throughput drug screen in 47 multiple myeloma cell lines against the NCATS MIPE library collection: OCIMY7_PLB cell viability assay (AID 1918987); conditions: OCI-MY7 myeloma viability, CellTiter-Glo ATP, 48 h; viability (% of DMSO): at 45.8 µM (top of the series); also: nearly all actives have a fitted effect of over 65% in size; also: potency is read from the fitted curve at half-maximal effect
How it was run: as §1

CN(C[C@@H]1COCCO1)S(=O)(=O)Nc1ccc2ccc3ncc(-c4cnn(C)c4)cc3c(=O)c2c1
active: Potency [1] 18.7 µM | Potency [2] 3.72 µM | Potency [3] 2.35 µM | Potency [4] 3.32 µM | Potency [5] 2.64 µM | Potency [6] 2.96 µM | Potency [7] 3.32 µM | Potency [8] 1.48 µM | Potency [9] 1.05 µM | Potency [10] 16.6 µM | Potency [11] 4.18 µM

CC(C)(C(=O)NCC(F)(F)C(F)(F)F)C(=O)N[C@@H]1C(=O)Nc2ccccc2-c2ccccc21
inactive: Potency [12] | Potency [13] | Potency [15] | Potency [2] | viability [16] 128% | Potency [10] | Potency [18] | Potency [19]
active: Potency [14] 3.72 µM | Potency [17] 16.6 µM | Potency [5] 10.5 µM | Potency [8] 18.7 µM | Potency [9] 3.32 µM

COc1ccc(-n2c(C)c([N+](=O)[O-])c3ccc(O)cc32)cc1
inactive: Potency [13] | Potency [3] | Potency [4] | Potency [17] | Potency [7] | Potency [10] | Potency [18]
active: Potency [1] 16.6 µM | Potency [16] 4.18 µM | Potency [8] 4.69 µM

NS(=O)(=O)c1ccc(NC2=CC(=O)c3ccccc3C2=O)cc1
inactive: Potency [13] | Potency [10] | Potency [18] | Potency [19]
active: Potency [12] 2.35 µM | Potency [14] 1.66 µM | Potency [2] 4.69 µM | Potency [3] 6.62 µM | Potency [16] 4.69 µM | Potency [6] 5.9 µM | Potency [8] 14.8 µM

CC=CCC=CCCC(=O)[C@H]1O[C@@H]1C(N)=O
active: Potency [1] 18.7 µM | Potency [14] 18.7 µM | Potency [20] 14.8 µM | Potency [2] 14.8 µM | Potency [16] 18.7 µM | Potency [17] 18.7 µM | Potency [5] 20.9 µM | Potency [6] 23.5 µM | Potency [8] 23.5 µM | Potency [9] 20.9 µM | Potency [11] 20.9 µM | Potency [19] 14.8 µM

Cc1c(NC(=O)c2ccc(C(C)(C)C)cc2)cccc1-c1cn(C)c(=O)c(Nc2ccc(C(=O)N3CCOCC3)cc2)n1
active: Potency [1] 20.9 µM | Potency [13] 23.5 µM | Potency [20] 8.33 µM | Potency [2] 16.6 µM | Potency [3] 18.7 µM | Potency [4] 23.5 µM | Potency [17] 20.9 µM | Potency [5] 9.35 µM | Potency [8] 14.8 µM | Potency [10] 14.8 µM | Potency [19] 18.7 µM

O=C(O)c1c(Cl)c(Cl)c(Cl)c(Cl)c1-c1c2cc(I)c(=O)c(I)c-2oc2c(I)c(O)c(I)cc12
inactive: Potency [7]
active: Potency [1] 13.2 µM | Potency [13] 14.8 µM | Potency [2] 13.2 µM | Potency [3] 9.35 µM | Potency [5] 5.9 µM | Potency [6] 14.8 µM | Potency [8] 6.62 µM | Potency [9] 6.62 µM | Potency [10] 9.35 µM | Potency [11] 6.62 µM

CS(=O)(=O)N(Cc1ccco1)CC(O)Cn1c2ccccc2c2ccccc21 (configuration not stated)
active: Potency [13] 5.9 µM | Potency [15] 16.6 µM | Potency [4] 18.7 µM | Potency [5] 20.9 µM | Potency [8] 16.6 µM | Potency [19] 26.4 µM
inactive: Potency [14] | Potency [17] | Potency [7] | Potency [10]

CC(C)OC(=O)C(C)(C)Oc1ccc(C(=O)c2ccc(Cl)cc2)cc1
active: Potency [13] 16.6 µM | Potency [4] 11.8 µM | Potency [8] 20.9 µM | Potency [10] 18.7 µM
inactive: Potency [14] | Potency [20] | Potency [17] | Potency [7] | Potency [19]

Cc1ccc(C(C)(O)c2nc3ccccc3s2)c(C)c1 (configuration not stated)
inactive: Potency [12] | Potency [14] | Potency [15] | viability [16] 94% | Potency [17] | Potency [5] | Potency [6] | Potency [8] | Potency [9] | Potency [10] | Potency [18] | Potency [11]

NC1=N[C@@]2(c3cc(NC(=O)c4ccc(F)cn4)ccc3F)COC[C@@H]2CS1
inactive: Potency [13] | viability [16] 111% | Potency [10]
active: Potency [14] 0.418 µM | Potency [2] 23.5 µM | Potency [3] 16.6 µM | Potency [17] 3.72 µM | Potency [6] 13.2 µM | Potency [8] 23.5 µM | Potency [9] 11.8 µM | Potency [11] 23.5 µM | Potency [19] 18.7 µM

NC(=O)NN=Cc1ccc([N+](=O)[O-])o1
active: Potency [14] 23.5 µM | Potency [6] 14.8 µM
inactive: Potency [13] | Potency [15] | viability [16] 122% | Potency [10] | Potency [18] | Potency [11] | Potency [19]

Cc1ccccc1C(C(=O)NC1CCCCC1)N(C(=O)Cn1ccnc1C)c1cccc(F)c1 (configuration not stated)
inactive: Potency [3] | Potency [17] | Potency [5] | Potency [8] | Potency [11]
active: Potency [12] 13.2 µM | Potency [15] 20.9 µM | Potency [2] 23.5 µM | Potency [16] 0.469 µM | Potency [4] 5.26 µM

CCNc1cc(NC2CCC(O)CC2)nc(Nc2ccc3c(ccn3Cc3ccccc3)c2)n1 (configuration not stated)
active: Potency [12] 20.9 µM | Potency [13] 23.5 µM | Potency [20] 16.6 µM | Potency [3] 29.6 µM | Potency [16] 18.7 µM | Potency [17] 20.9 µM | Potency [5] 23.5 µM | Potency [7] 37.2 µM | Potency [8] 23.5 µM | Potency [9] 20.9 µM | Potency [11] 20.9 µM
